Compounds with a hit are over-represented: about 3.6% of the library has one in this group of screens.
Myeloid diff MLP = promotes myeloid progenitor differentiation | actives 1% (n = 360,000) | ER-HoxA9 myeloid progenitors, lysozyme-GFP differentiation, flow cytometry | calls only at 10 µM | AID 624256;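 active = normalized GFP-positive differentiation at or above the plate's own cutoff, the solvent-only control mean plus 3 SD; inconclusive = no clear call, values can overlap the other calls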;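 note: cells exposed to compound for four days before flow analysis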
FAS-TE inh = inhibitors of human fatty acid synthase thioesterase domain. recombinant FAS-TE, OMFH fluorogenic substrate, fluorescence endpoint. inhibition, % at 15 µM. actives 0.67% (n = 360,000);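 active = compounds whose normalised, plate-corrected inhibition of enzyme fluorescence in the single-dose primary screen is 50% or more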;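 note: 0% = DMSO with enzyme and 100% = substrate without enzyme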
NRP1-CendR mod = alters CendR peptide binding to human NRP-1. O14786. FAM-RPARPAR peptide binding to NRP-1, fluorescence polarization. inhibition, % at 25 µM. actives 0.85% (n = 360,000). AID 602438;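 active = inhibition or corrected inhibition above about 18%, plus a signal ratio from 0.5 to 1.5, limit read from the data, passing the limit was not always enough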
NadD inh = NadD (S. aureus) enzyme inhibition; actives 0.78% (n = 360,000); inhibition, % at 20 µM; AID 602399; purified NadD enzyme, colorimetric absorbance read-out; in the data active = inhibition above about 26%
CRFR2-BP antag = antagonists of CRF-binding protein/CRF-R2 receptor complex. HEK293 CRF-R2/CRF-BP, CRF-induced calcium fluorescence. inhibition, % at 11.8 µM. actives 0.59% (n = 350,000);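 active = inhibition of the ligand-induced calcium signal above about 50% at the single tested concentration, limit read from the data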
Active calls of the source: *; i = inactive; ? = inconclusive; · = no result shown; + = active, no number.

SMILES | Myeloid diff MLP | FAS-TE inh | NRP1-CendR mod | NadD inh | CRFR2-BP antag
CCc1ccc(OCC(=O)N2CCc3ccccc32)cc1 | i | 7 | 1 | -6 | 4
CCCCN1CC(O)=C(c2nc3ccccc3[nH]2)C1=N | i | 0 | 22* | 2 | -9
CCN(CC)C(=O)C1=C(C)N(Cc2ccccc2)C(=O)C(CC(=O)NC2CCCC2)C1 (stereo not drawn) | i | -2 | 5 | -1 | -12
COc1cc(C#N)ccc1OC(=O)C1CCN(C(=O)c2ccc(F)cc2)CC1 | i | -4 | 2 | 2 | 14
O=C(O)COc1ccc(/C=N/Nc2nc(Nc3ccccc3)nc(N3CCCCC3)n2)cc1 | i | -9 | 0 | 13 | 9
O=C1C(=Cc2ccc(Br)o2)C(=O)c2ccccc21 | i | 6 | -7 | 33* | 15
CCC1=NN2C(=N)/C(=C/c3ccc(OS(=O)(=O)c4ccccc4)cc3)C(=O)N=C2S1 | i | 9 | -88 | 34* | 3
CC(C)(C)S(=O)N1Cc2cc(CO)ccc2[C@@H]1CCO (stereo partly drawn) | i | -8 | -11 | 1 | 1
CCOC(=O)C1CCCN(C2CC(=O)N(c3ccc(N4C(=O)CC(N5CCCC(C(=O)OCC)C5)C4=O)cc3)C2=O)C1 (stereo not drawn) | i | -9 | 5 | 0 | -8
CN(c1ccccc1)S(=O)(=O)c1cccc(NC(=O)COc2cccc([N+](=O)[O-])c2)c1 | i | 30 | 11 | -5 | 52*
CCO/C(C)=N/n1c2nc3ccccc3nc2c2c(=O)n(Cc3ccccc3Cl)c(C)nc21 | + | -12 | -32 | 11 | 2
COc1ccc2c(-c3ccccc3)cc(SC(C)C(N)=O)nc2c1 (stereo not drawn) | i | 7 | 29* | 5 | -35
C=CCNC(=O)CC(=O)N/N=C/c1cccc(C)c1 | i | -14 | 0 | -1 | 17
C=C1CCN([C@@H](CC(C)C)C(=O)NCCC(C)C)S(=O)(=O)c2ccccc21 | i | 16 | 24* | -2 | -1
O=C(COC(=O)Cc1ccsc1)Nc1ccc(Cl)c(S(=O)(=O)N2CCOCC2)c1 | i | -1 | -4 | -5 | 5
CCCCCN(C(=O)CCC(=O)OCC(=O)c1c(C)cc(C)cc1C)c1c(N)n(CCCC)c(=O)[nH]c1=O | i | -15 | 2 | 4 | 52*
CN(Cc1ccccc1)C(=O)c1csc(COCCO)n1 | i | -7 | -10 | -8 | ·
CC(=O)Nc1ccc(NC(=O)COC(=O)C2CCCCC2)cc1 | i | -5 | 24* | -1 | -2
CCOc1ccc(C(=O)NNC(=O)CCNC(=O)c2ccco2)cc1OC | i | -9 | -13 | 3 | 97*
NC(=O)c1nsc(C(=O)N(Cc2ccc(F)cc2)C(C(=O)NCC2CCCO2)c2ccc(O)cc2)c1N (stereo not drawn) | i | -2 | 0 | -6 | 11
CCS(=O)(=O)C1=NN2C(=N)/C(=C\c3ccc(OS(=O)(=O)c4ccccc4)cc3)C(=O)N=C2S1 | i | 14 | -82 | 7 | -4
CCCN1CCN(c2ncnc3c2nnn3Cc2ccccc2)CC1 | + | 3 | 6 | -6 | 26
Nc1ccc2nc(-c3ccccc3)cnc2c1 | + | -12 | 45 | -4 | -53
N#C/C(=C1\CCCN1)c1nc2ccccc2c(=O)[nH]1 | i | -2 | -12 | -1 | 68*
Cc1ccc(CN2CCN(Cc3nc4ccccc4nc3C)CC2CCO)cc1 (stereo not drawn) | i | -8 | -11 | -5 | 4
SMILES | Myeloid diff MLP | FAS-TE inh | NRP1-CendR mod | NadD inh | CRFR2-BP antag
c1ccc(N2CCN(c3cnccn3)CC2)nc1 | i | -8 | 2 | 2 | -2
CCCN1C(=O)/C(=C\C=C2\N(CC)c3ccccc3C2(C)C)SC1=S | + | -145 | 131 | 8 | -214
CC(C(Sc1ccccc1N)c1ccccc1)[N+](=O)[O-] (stereo not drawn) | i | 8 | 9 | 0 | -15
COc1ccc(-c2c(C(F)(F)F)[nH]n3c(=O)cc(-c4ccccc4)nc23)cc1 | i | 21 | -12 | 17 | 70*
CC(=O)c1c(C)[nH]c(C(=O)C(C)Sc2nnc(NC3CC3)s2)c1C (stereo not drawn) | i | -1 | 12 | 5 | 4
Cc1ccc(NC(=O)C2CC(=O)N(C(C)C)C2)cc1Cl (stereo not drawn) | i | -4 | -3 | -1 | -6
Cc1cccc(/C=C2/Sc3ccc(C(=O)NCCN4CCCC4)cc3NC2=O)c1 | ? | -2 | -6 | 12 | -12
O=C(c1ccccc1O)N1N=C(C(F)(F)F)CC1(O)c1ccc([N+](=O)[O-])cc1 (stereo not drawn) | i | 30 | 7 | -4 | 4
Cc1nc2c(=O)[nH]c(=S)[nH]c2[nH]c1=O | i | -6 | -166 | 5 | 2
CC(C)(C)c1ccc(-n2ncc3c2CCCC3NC(=O)CCCn2cncn2)cc1 (stereo not drawn) | i | 1 | -3 | -2 | -25
COc1cccc(N=Nc2c(N)[nH]n3c(=O)cc(-c4ccccc4)nc23)c1 | i | 4 | 9 | 42* | 21
COc1cccc2sc(Nc3nc(-c4ccccn4)cs3)nc12 | ? | 17 | -8 | 35* | ·
Cc1ccc(-c2nc3c4ccccc4ccn3c2Cc2ccsc2)cc1 | i | 5 | -30 | 10 | ·
Oc1ccc(N=Nc2ccc3c(c2)OCCO3)c2ncccc12 | · | 5 | 8 | 27* | 19
Cc1ccc(NS(=O)(=O)c2cc([N+](=O)[O-])ccc2NNC(=S)Nc2cccc(Cl)c2)c(C)c1 | i | 52* | -132 | 46* | 24
O=C1C(Cl)=C(NCCCO)C(=O)c2ccccc21 | i | 0 | 12 | 5 | 6
CC(C)c1cc(=O)[nH]c(N2CCN(Cc3ccc4c(c3)OCO4)CC2)n1 | i | -5 | 3 | -8 | -12
O=C(CSc1n[nH]c(=O)[nH]c1=O)Nc1ccc2c(c1)C(=O)c1ccccc1C2=O | i | -1 | -35 | 54* | 22
O=C(NNC(=O)c1ccc(-n2cncn2)c([N+](=O)[O-])c1)c1ccc(Cl)cc1 | i | -5 | 3 | -6 | -4
Cc1ccc(-c2c[n+]3c(n2-c2ccccc2)CCC3)cc1 | ? | -1 | 3 | -2 | -1
CCN(CC)c1ncnc2c1ncn2[C@H]1CN(Cc2ccc3c(c2)OCO3)C[C@@H](CO)O1 | i | 5 | -3 | 2 | ·
CC(=O)N(Cc1ccco1)c1nc(C(=O)Nc2ccc(Cl)cc2)c(C)s1 | i | 28 | -2 | -3 | 65*
Oc1ccc2ccccc2c1/C=N/Nc1nnc(-c2ncc[nH]2)c2ccccc12 | · | 18 | -19 | 51* | -13
O=c1c2ccccc2c(-c2ccc(O)cc2)nn1-c1cccc(C(F)(F)F)c1 | i | 22 | 8 | -11 | 57*
